Experimental data from ChEMBL document CHEMBL4513149, “CO-ADD screening of MMV (CH) - MMV compounds” (2021).
Results with a measured potency or affinity are listed apart.

Tested on: Escherichia coli
Conditions: Concentration 20 uM; ASSAY_TEST Inhibition of Bacterial Growth; detection method Absorption (OD600); MEDIA CAMHB; plate type 384well; NBS; CORNING #3640; time 18 hr

Row | Compound | Inhibition
1 | CC(C)C(NC(=O)Cc1cccc2ccccc12)C(=O)Nc1cccc(C#N)c1 (stereo unspecified) | 6.32%
2 | Cc1noc(C)c1COc1cccc(C(=O)N=c2[nH]cccc2C)c1 | 6.93%
3 | CC1(COc2ccc(N3CCC(Oc4ccc(OC(F)(F)F)cc4)CC3)cc2)Cn2cc([N+](=O)[O-])nc2O1 (stereo unspecified) | 11.79%
4 | CN1CCN(c2cc(-c3ccc(F)cc3)nc(-c3ccncc3)n2)CC1 | -5.05%
5 | CN(C(=O)c1cc2c(-c3cncnc3)cccc2[nH]1)c1ccccc1 | 10.65%
6 | CC[C@H](CO)NCCN[C@H](CC)CO.Cl.Cl | -1.24%
7 | NC(=O)c1cc(Br)ccc1OCCOc1ccccc1 | -2.13%
8 | COc1ccc(Cl)cc1NC(=O)CN(C)C(=O)c1cnn(-c2ccccc2)n1 | -2.51%
9 | Cc1cc(OCC(=O)Nc2ccc(C(C)C)cc2)n(C)c(=O)c1C#N | 14.16%
10 | N#CCN(CCCCN1CCN(c2ccc(F)cc2)CC1)C(=O)OCc1ccccc1 | 7.95%
11 | COc1ccc(Cn2cnc3c(-c4ccco4)nc(Cl)nc32)cc1 | 10.18%
